For four molecules, AC50 and outcome results are on record in PubChem BioAssay (EPA / NIEHS).

Inconclusive results are not listed. The source made the active and inactive calls. The calls were made as follows, unless noted: active = hit-call score of the fitted dose curve at least 0.9, where 1 is the maximum; inactive = score below 0.9.

Read-out in assay [1]: solute carrier (SLC22A1), SLC22A1 (gene 6580)
As to the kind of experiment: LTEA_HepaRG_SLC22A1: Life Technologies and Expression Analysis (LTEA) Assay for solute carrier (SLC22A1) using HepaRG (AID 2283524). Conditions: mRNA level, 48 h; actives raise or lower the signal. Put shortly: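 Transcript level of SLC22A1 quantified by qRT-PCR (normalized to three housekeeping genes) after 48 h chemical exposure of HepaRG cells, eight concentrations up to 100 µM, half-log steps, 0.5% DMSO vehicle. Gain or loss relative to DMSO fitted bidirectionally.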

Read-out in assay [2]: Pyruvate Dehydrogenase Kinase 4 (PDK4), PDK4 (gene 5166)
The assay is described as follows: LTEA_HepaRG_PDK4: Life Technologies and Expression Analysis (LTEA) Assay for Pyruvate Dehydrogenase Kinase 4 (PDK4) using HepaRG (AID 2283525). The conditions noted are these: mRNA level, 48 h; actives raise or lower the signal. Put shortly:
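Readout is qRT-PCR of PDK4 transcript, normalized to three housekeeping genes, with bidirectional fitting against 0.5% DMSO vehicle. Differentiated HepaRG cells were treated 48 h in serum-free induction medium, duplicate wells, eight-point half-log series topping at 100 uM.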

Read-out in assay [3]: NAD(P)H dehydrogenase [quinone] 1 (NQO1), NQO1 (gene 1728)
As to the kind of experiment: LTEA_HepaRG_NQO1: Life Technologies and Expression Analysis (LTEA) Assay for NAD(P)H dehydrogenase [quinone] 1 (NQO1) using HepaRG (AID 2283526). The conditions noted are these: mRNA level, 48 h; actives raise or lower the signal. The gist of the method:
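In this assay, gene expression is read by qRT-PCR after 48 h exposure of HepaRG cells to eight concentrations (max 100 uM, half-log) in 0.5% DMSO. Each chemical runs in duplicate, and activity is scored relative to vehicle.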

Read-out in assay [4]: Nuclear factor erythroid 2-related factor 2 (Homo sapiens) (UniProt Q16236)
As to the kind of experiment: LTEA_HepaRG_NFE2L2: Life Technologies and Expression Analysis (LTEA) Assay for Nuclear factor erythroid 2-related factor 2 (NFE2L2) Transcription Factor using HepaRG (AID 2283527). Conditions: mRNA level, 48 h; actives raise or lower the signal. Put shortly: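 NFE2L2 transcript level was read by qRT-PCR (housekeeping ACTB/GAPDH/POLR2A normalisation) after 48 h chemical treatment of HepaRG in serum-free induction medium. Duplicate 8-point half-log curves, top 100 uM, 0.5% DMSO vehicle; up- or down-regulation fitted against vehicle.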

Read-out in assay [5]: succinate dehydrogenase complex iron sulfur subunit B (SDHB), SDHB (gene 6390)
As to the kind of experiment: LTEA_HepaRG_SDHB: Life Technologies and Expression Analysis (LTEA) Assay for succinate dehydrogenase complex iron sulfur subunit B (SDHB) using HepaRG (AID 2283528). The conditions noted are these: mRNA level, 48 h; actives raise or lower the signal. Put shortly: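 HepaRG cells (~100,000/well, plated 48 h) exposed in duplicate for 48 h in serum-free induction medium to 8-point half-log series from 100 uM in 0.5% DMSO; mRNA by qRT-PCR normalised to ACTB, GAPDH, POLR2A; bidirectional fit versus DMSO.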

Read-out in assay [6]: Signal transducer and activator of transcription 3 (Homo sapiens) (UniProt P40763)
The assay is described as follows: LTEA_HepaRG_STAT3: Life Technologies and Expression Analysis (LTEA) Assay for Signal transducer and activator of transcription (STAT3) using HepaRG (AID 2283529). The conditions noted are these: mRNA level, 48 h; actives raise or lower the signal. Put shortly: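 STAT3 transcript quantified by qRT-PCR against three housekeeping genes (ACTB, GAPDH, POLR2A), fitted both directions relative to DMSO. HepaRG cultures exposed 48 h to eight half-log concentrations, top 100 uM, 0.5% DMSO, serum-free induction medium.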

Read-out in assay [7]: solute carrier (SLCO1B1), SLCO1B1 (gene 10599)
As to the kind of experiment: LTEA_HepaRG_SLCO1B1: Life Technologies and Expression Analysis (LTEA) Assay for solute carrier (SLCO1B1) using HepaRG (AID 2283530). Conditions: mRNA level, 48 h; actives raise or lower the signal. Put shortly:
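Differentiated human HepaRG cells, plated 48 h, switched to serum-free induction medium and exposed in duplicate for 48 h to 8 half-log concentrations (top 100 uM) in 0.5% DMSO. SLCO1B1 mRNA by TaqMan qRT-PCR, normalized to ACTB/GAPDH/POLR2A.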

Read-out in assay [8]: sulfotransferase 2A1 (SULT2A1), SULT2A1 (gene 6822)
As to the kind of experiment: LTEA_HepaRG_SULT2A1: Life Technologies and Expression Analysis (LTEA) Assay for sulfotransferase 2A1 (SULT2A1) using HepaRG (AID 2283531). The conditions noted are these: mRNA level, 48 h; actives raise or lower the signal. The gist of the method: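 Differentiated human HepaRG cells in serum-free induction medium were exposed for 48 h to eight half-log concentrations (top 100 uM, 0.5% DMSO). SULT2A1 mRNA was measured by qRT-PCR, normalized to ACTB, GAPDH and POLR2A, and fitted bidirectionally against DMSO.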

Read-out in assay [9]: Transforming Growth Factor (TGFA), TGFA (gene 7039)
As to the kind of experiment: LTEA_HepaRG_TGFA: Life Technologies and Expression Analysis (LTEA) Assay for Transforming Growth Factor (TGFA) using HepaRG (AID 2283532). The conditions noted are these: mRNA level, 48 h; actives raise or lower the signal. The gist of the method: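 TGFA transcript quantified by qRT-PCR (Fluidigm arrays) against three housekeeping genes, after 48 hours chemical treatment of HepaRG cells. Top concentration 100 uM with half-log dilutions, 8 points, duplicates, 0.5% DMSO.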

Read-out in another assay: TIMP1, TIMP1 (gene 7076)
As to the kind of experiment: LTEA_HepaRG_TIMP1: Life Technologies and Expression Analysis (LTEA) Assay for TIMP1 using HepaRG (AID 2283534). Conditions: mRNA level, 48 h; actives raise or lower the signal. The gist of the method:
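Differentiated human HepaRG cells in serum-free induction medium were exposed 48 h to chemicals (8 half-log concentrations, top 100 uM, 0.5% DMSO). TIMP1 mRNA was quantified by TaqMan qRT-PCR, normalized to ACTB/GAPDH/POLR2A; bidirectional fit versus DMSO.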

Read-out in assay [10]: Tumor necrosis factor receptor 1 (TNFRSF1A), TNFRSF1A (gene 7132)
As to the kind of experiment: LTEA_HepaRG_TNFRSF1A: Life Technologies and Expression Analysis (LTEA) Assay for Tumor necrosis factor receptor 1 (TNFRSF1A) using HepaRG (AID 2283535). Conditions: mRNA level, 48 h; actives raise or lower the signal. Put shortly:
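Differentiated human HepaRG cells were exposed in duplicate for 48 h in serum-free induction medium to eight concentrations (top 100 uM, half-log steps, 0.5% DMSO). TNFRSF1A mRNA was quantified by qRT-PCR, normalized to ACTB, GAPDH and POLR2A, then fitted bidirectionally against DMSO.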

Read-out in assay [11]: Thyroid Hormone Responsive (THRSP), THRSP (gene 7069)
As to the kind of experiment: LTEA_HepaRG_THRSP: Life Technologies and Expression Analysis (LTEA) Assay for Thyroid Hormone Responsive (THRSP) using HepaRG (AID 2283536). The conditions noted are these: mRNA level, 48 h; actives raise or lower the signal. The gist of the method: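 THRSP transcript quantified by Fluidigm qRT-PCR against three housekeeping genes after 48 h chemical exposure of HepaRG cells in serum-free induction medium; eight-point half-log series, top 100 uM, 0.5% DMSO vehicle, duplicate wells.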

Read-out in assay [12]: UDP glucuronosyltransferase (UGT1A1), UGT1A1 (gene 54658)
The assay is described as follows: LTEA_HepaRG_UGT1A1: Life Technologies and Expression Analysis (LTEA) Assay for UDP glucuronosyltransferase (UGT1A1) using HepaRG (AID 2283538). The conditions noted are these: mRNA level, 48 h; actives raise or lower the signal. The gist of the method:
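mRNA induction or loss of UGT1A1, by TaqMan qRT-PCR, in duplicate HepaRG wells after 48 h exposure to half-log dilutions topping at 100 uM; DMSO (0.5%) served as baseline.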

Read-out in assay [13]: UDP glucuronosyltransferase (UGT1A6), UGT1A6 (gene 54578)
As to the kind of experiment: LTEA_HepaRG_UGT1A6: Life Technologies and Expression Analysis (LTEA) Assay for UDP glucuronosyltransferase (UGT1A6) using HepaRG (AID 2283539). Conditions: mRNA level, 48 h; actives raise or lower the signal. The gist of the method:
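Human HepaRG cells were dosed for 48 h in serum-free induction medium with 0.5% DMSO vehicle, eight-point half-log series from 100 uM, in duplicate. UGT1A6 mRNA was measured by qRT-PCR, normalized to ACTB, GAPDH, POLR2A, and fitted bidirectionally against DMSO.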

Read-out in assay [14]: X-box binding protein 1 (XBP1), XBP1 (gene 7494)
The assay is described as follows: LTEA_HepaRG_XBP1: Life Technologies and Expression Analysis (LTEA) Assay for X-box binding protein 1 (XBP1) using HepaRG (AID 2283540). Conditions: mRNA level, 48 h; actives raise or lower the signal. The gist of the method: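 Differentiated human HepaRG cells in serum-free induction medium were exposed in duplicate for 48 h to eight half-log concentrations up to 100 uM in 0.5% DMSO. XBP1 mRNA was quantified by qRT-PCR, normalised to ACTB, GAPDH and POLR2A, with bidirectional fitting against DMSO.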

Assay [15] can be described thus: LTEA_HepaRG_LDH_cytotoxicity: Cytotoxicity Assessment in the Life Technologies and Expression Analysis (LTEA) Assay (AID 2283563; active = hit-call score of the fitted dose curve at least 0.9, where 1 is the maximum;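 as to AC50: LDH activity released into spent culture medium as a marker of cell death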). Put shortly:
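Differentiated human HepaRG cells, plated 48 h beforehand, were switched to serum-free induction medium and exposed for 48 h to eight half-log concentrations (top 100 uM) in 0.5% DMSO. LDH was measured in spent medium; activity was fitted relative to DMSO vehicle.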

Read-out in assay [16]: Transforming Growth Factor (TGFB1), TGFB1 (gene 7040)
The assay is described as follows: LTEA_HepaRG_TGFB1: Life Technologies and Expression Analysis (LTEA) Assay for Transforming Growth Factor (TGFB1) Transporter using HepaRG (AID 2283533). Conditions: mRNA level, 48 h; actives raise or lower the signal. The gist of the method:
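Differentiated human HepaRG cells in serum-free induction medium were exposed in duplicate for 48 h to eight concentrations (top 100 uM, half-log steps, 0.5% DMSO). TGFB1 mRNA was quantified by qRT-PCR, normalized to ACTB, GAPDH, POLR2A, and fitted bidirectionally against DMSO.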

Read-out in assay [17]: Cellular tumor antigen p53 (Homo sapiens) (UniProt P04637)
As to the kind of experiment: LTEA_HepaRG_TP53: Life Technologies and Expression Analysis (LTEA) Assay for Tumor Protein P53 (TP53) using HepaRG (AID 2283537). Conditions: mRNA level, 48 h; actives raise or lower the signal. The gist of the method:
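Differentiated HepaRG cells in serum-free induction medium exposed 48 h in duplicate to 8 half-log concentrations, top 100 uM, 0.5% DMSO. TP53 mRNA by TaqMan qRT-PCR (Fluidigm), normalized to ACTB, GAPDH, POLR2A; fitted bidirectionally versus DMSO.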

The nature of assay [18]: TOX21_p53_BLA_p2_viability: Viability Assessment in the Tox21 HCT-116 p53 Agonism Beta-lactamase Assay, Phase 2 (AID 2283591; active = hit-call score of the fitted dose curve at least 0.9, where 1 is the maximum;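 also: compound exposure lasted 16 h at 37 °C; actives lower the ATP signal meaning cytotoxicity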). The gist of the method: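 Cytotoxicity readout: CellTiter-Glo ATP luminescence, 30 min at room temperature, after the beta-lactamase read. Cells were HCT116 exposed 16 h at 37C to compounds pin-transferred at 217-fold dilution from DMSO stocks.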

Sequence of Nuclear factor erythroid 2-related factor 2 (Homo sapiens) (Q16236 whole entry, looked up): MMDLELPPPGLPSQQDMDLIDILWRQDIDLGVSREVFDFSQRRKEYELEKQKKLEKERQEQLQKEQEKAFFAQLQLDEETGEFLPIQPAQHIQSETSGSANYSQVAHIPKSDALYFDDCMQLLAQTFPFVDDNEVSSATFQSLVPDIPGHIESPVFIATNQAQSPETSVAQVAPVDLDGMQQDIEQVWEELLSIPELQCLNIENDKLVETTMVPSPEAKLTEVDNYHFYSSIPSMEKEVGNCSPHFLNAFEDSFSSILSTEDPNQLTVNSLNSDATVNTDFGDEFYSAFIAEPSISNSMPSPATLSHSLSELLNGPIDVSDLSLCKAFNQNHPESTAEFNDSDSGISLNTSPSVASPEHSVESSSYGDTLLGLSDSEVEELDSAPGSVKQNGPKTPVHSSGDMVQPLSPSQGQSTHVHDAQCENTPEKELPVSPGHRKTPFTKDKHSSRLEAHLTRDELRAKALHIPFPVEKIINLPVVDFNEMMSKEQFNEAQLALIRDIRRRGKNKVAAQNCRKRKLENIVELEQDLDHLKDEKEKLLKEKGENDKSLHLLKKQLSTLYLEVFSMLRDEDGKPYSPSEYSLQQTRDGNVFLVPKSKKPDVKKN
Sequence of Signal transducer and activator of transcription 3 (Homo sapiens) (P40763 whole entry, looked up): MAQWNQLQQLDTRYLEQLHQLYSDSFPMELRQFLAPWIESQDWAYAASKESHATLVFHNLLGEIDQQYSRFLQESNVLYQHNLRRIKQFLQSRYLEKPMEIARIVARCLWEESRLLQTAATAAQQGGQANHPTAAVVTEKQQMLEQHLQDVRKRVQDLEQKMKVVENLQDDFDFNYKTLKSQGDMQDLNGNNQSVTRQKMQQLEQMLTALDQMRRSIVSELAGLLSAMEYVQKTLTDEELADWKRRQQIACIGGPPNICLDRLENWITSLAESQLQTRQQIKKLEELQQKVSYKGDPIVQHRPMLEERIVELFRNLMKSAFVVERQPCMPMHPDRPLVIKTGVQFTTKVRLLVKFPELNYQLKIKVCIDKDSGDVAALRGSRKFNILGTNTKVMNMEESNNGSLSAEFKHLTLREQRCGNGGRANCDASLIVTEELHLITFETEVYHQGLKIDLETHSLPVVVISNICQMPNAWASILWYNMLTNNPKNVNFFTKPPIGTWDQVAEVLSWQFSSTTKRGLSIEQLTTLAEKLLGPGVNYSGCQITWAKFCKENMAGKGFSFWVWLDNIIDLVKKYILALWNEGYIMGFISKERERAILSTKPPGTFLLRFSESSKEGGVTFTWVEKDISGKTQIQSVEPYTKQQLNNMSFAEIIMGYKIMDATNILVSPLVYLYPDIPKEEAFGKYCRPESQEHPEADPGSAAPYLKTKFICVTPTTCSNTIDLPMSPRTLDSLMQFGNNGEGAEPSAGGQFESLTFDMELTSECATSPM
Sequence of Cellular tumor antigen p53 (Homo sapiens) (P04637 whole entry, looked up): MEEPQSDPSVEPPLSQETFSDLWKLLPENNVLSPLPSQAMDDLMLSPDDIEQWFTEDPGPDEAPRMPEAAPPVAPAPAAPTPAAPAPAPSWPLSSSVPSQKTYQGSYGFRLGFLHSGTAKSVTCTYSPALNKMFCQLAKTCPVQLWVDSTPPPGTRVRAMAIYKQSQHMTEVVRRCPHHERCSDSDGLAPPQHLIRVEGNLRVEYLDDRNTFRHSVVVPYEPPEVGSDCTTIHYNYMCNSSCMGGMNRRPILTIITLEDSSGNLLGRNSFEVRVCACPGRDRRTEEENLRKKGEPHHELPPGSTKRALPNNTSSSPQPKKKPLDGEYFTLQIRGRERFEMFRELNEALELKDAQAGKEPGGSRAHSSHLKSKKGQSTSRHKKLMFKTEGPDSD

Broadly, the AC50 is the concentration at which the activity in the assay is half-maximal. In the case of `CCNS(=O)(=O)C(F)(F)C(F)(F)C(F)(F)C(F)(F)C(F)(F)C(F)(F)C(F)(F)C(F)(F)F`, the AC50 was 40.5 µM (active) in [1]; 30.4 µM (active) in assay [2]; 48.2 µM (active) in [7]; 48.2 µM (active) in assay [11]; 48.2 µM (active) in assay [14]. Besides, the call in assay [3], in [4], in assay [5], in [6], in assay [8] and in assay [9] was inactive. The outcome with TIMP1, TIMP1 (gene 7076) is “inactive”; in [10] it was “inactive”; in assay [12], “inactive”; in assay [13] it was “inactive”; in assay [15] it was “inactive”.

`c1ccc2c(c1)-c1cccc3cccc-2c13`: the molecule was classed as inactive in assay [1], in assay [2], in [3], in assay [4], in assay [5] and in [6]. The outcome was “inactive” in assay [7]; “inactive” in assay [8]; “inactive” in [9]; “inactive” in assay [16]; “inactive” with TIMP1, TIMP1 (gene 7076); “inactive” in [10]. In addition, the outcome in [11], in [17], in assay [13], in [14] and in assay [18] was inactive. The AC50 in [12] was 16.1 µM (active).

Turning to `Nc1ccc(Oc2ccc(N)cc2)cc1`, the molecule was classed as inactive in [1], in assay [2], in [3], in assay [4], in [5] and in assay [6]. In addition, the outcome in assay [7] was “inactive”; in assay [8] it was “inactive”; in assay [9] it was “inactive”; with TIMP1, TIMP1 (gene 7076), “inactive”; in [10], “inactive”; in [11] it was “inactive”. Besides, the outcome in assay [17], in [13], in [14], in assay [15] and in assay [18] was inactive. Moreover, the AC50 in assay [12] is 78.9 µM (active).

Consider `O=[N+]([O-])c1ccc(Oc2ccc(Cl)cc2Cl)cc1`, for which the AC50 in assay [2] is 11.3 µM (active); in [15], 73.8 µM (active). The result in [3], in assay [4], in [5], in assay [6], in [7] and in assay [8] was inactive. For the same molecule, the outcome in assay [9] was “inactive”; in assay [16] it was “inactive”; with TIMP1, TIMP1 (gene 7076) it was “inactive”; in assay [10], “inactive”; in assay [11], “inactive”; in assay [17], “inactive”. Moreover, the call in assay [13], in assay [14] and in [18] was inactive.
